Laboratory results published in PubChem BioAssay AID1347072 (National Center for Advancing Translational Sciences (NCATS), 2019).
The campaign covered roughly 44,000 compounds. Fewer than 10 were called active. Inconclusive results (about 2%) are left out. Calls come from the whole dose curve; as a rule, active = well fitted curve in the direction sought with a large enough effect; inconclusive = small, poorly fitted or top-dose-only effect, or another doubt; inactive = no such curve, though single readings can be large or run the other way. Not all results are given here.

Target: Galactokinase (Homo sapiens) (UniProt P51570)
Test: qHTS Assay for Inhibitors of Human Galactokinase (GALK): NCGC Sytravon Library Screen
Conditions: recombinant GALK, Kinase-Glo ATP luminescence, 1 h; series mostly up to 57.5 µM
Excerpt: Inherited deficiency of galactose-1-phosphate uridyltransferase (GALT) can result in a potentially lethal disorder called Classic Galactosemia (OMIM 230400). Several lines of evidence indicate that an elevated level of galactose-1-phosphate (gal-1-p), the product of galactokinase (GALK), is a major, if not sole, pathogenic mechanism in patients with classic galactosemia. Therefore, finding inhibitors of GALK is a potential novel therapy for this inherent metabolic disease and is the long term goal of this project. This screen is run against the NCGC Sytravon compound library collection. GALK (provided by Kent Lai) was assayed using ATP and D-(+)-Galactose (Sigma-Aldrich cat# G0750) as substrates. Promega Kinase-Glo Plus technology was used to detect kinase activity. Reactions with and without GALK were used as negative and positive controls together with Protein Tyrosine Phosphatase CD45 inhibitor (EMD Bioscience cat# 540215) which is shown to inhibit GALK activity. Decrease in activity corresponds to inhibition of the enzyme is the desired outcome for this assay. NIH Molecular Libraries Probe Production Network [MLPCN] NIH Chemical Genomics Center [NCGC] Grant: R03 MH085689-01 PI Name: Kent Lai Ph.D., University of Utah
NCGC Assay Protocol Summary: Three uL/well of ATP-buffer solution (35 uM ATP, 20mM HEPES pH8.0, 5 mM MgCl2, 60 mM NaCl, 1 mM DTT, 0.01% BSA final concentration) was dispensed into 1536-well, assay plates (Greiner, solid white medium-binding plates) with Aurora Discovery BioRAPTR Flying Reagent Dispenser (FRD; Beckton-Dickenson). Compound solution (23 nL) was transferred to the assay plate using the Kalypsys 1536-pin tool. One uL/well GALK-galactose solution (5 nM GALK, 100 uM galactose, 20 mM HEPES pH8.0, 5 mM MgCl2, 60 mM NaCl, 1 mM DTT, 0.01% BSA final concentration) was then added using the FRD yielding a total kinase reaction volume of 4 uL/ well. After 1 hour of room temperature incubation, 4 uL Kinase-Glo Plus reagent was added for a final assay volume of 8 uL/ well. Luminescence was detected with the ViewLux plate reader (Perkin Elmer, Waltham, MA) after 10 min incubation using a 1 sec exposure time and 2x binning.

Chain of Galactokinase (Homo sapiens) (P51570 whole entry, looked up): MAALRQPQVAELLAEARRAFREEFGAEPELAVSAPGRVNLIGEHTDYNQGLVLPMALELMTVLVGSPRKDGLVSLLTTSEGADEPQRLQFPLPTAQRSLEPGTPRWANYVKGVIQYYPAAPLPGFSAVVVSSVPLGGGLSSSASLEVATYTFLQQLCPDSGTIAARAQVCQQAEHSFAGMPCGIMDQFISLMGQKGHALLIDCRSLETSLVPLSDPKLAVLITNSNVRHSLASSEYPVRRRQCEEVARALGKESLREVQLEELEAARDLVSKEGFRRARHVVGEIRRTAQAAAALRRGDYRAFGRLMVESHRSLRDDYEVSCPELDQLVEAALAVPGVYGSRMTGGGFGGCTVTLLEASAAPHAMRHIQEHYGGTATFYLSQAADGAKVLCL

outcome, inactive:
CCc1nc(-c2cc(S(=O)(=O)N3CCN(c4ccc(OC)cc4)CC3)ccc2OC)no1
Cc1ccc(NC(=O)Cn2c(=O)n(-c3ccccc3)c(=O)c3c4c(sc32)CCCC4)cc1
COc1cccc(CNC(=O)CN2C(=O)CCc3cc(S(=O)(=O)N4CCOCC4)ccc32)c1
C#CCOc1ccc(C2CC(=O)Nc3c2c(C)nn3-c2nc(C)cc(C)n2)cc1 (stereo not given)
Cc1cccc(NC(c2cccc(F)c2)c2ccc3ccc(C)nc3c2O)n1 (stereo not given)
O=C(CCS(=O)(=O)c1cc(Br)cc2c1N(C(=O)C1CC1)CC2)Nc1ccc(Br)cc1F
CCOC(=O)c1ccc(N2C(=O)c3n[nH]c(-c4ccco4)c3C2c2ccc(O)cc2)cc1 (stereo not given)
O=C(CC1Oc2ccc(Cl)cc2NC1=O)NCc1ccccc1 (stereo not given)
COc1ccc(-n2c(C)nc3c(cnn3-c3ccc(F)cc3)c2=O)cc1
COc1ccc(CCN2C(=O)N(c3cccc(OC)c3)C(=O)C2CC(=O)Nc2ccccc2)cc1 (stereo not given)
COc1ccc(CCNC(=O)CCc2c(C)nc3c(c(C)nn3-c3ccc(C)c(C)c3)c2C)c(OC)c1OC
O=C1CCCc2cc(S(=O)(=O)N3CCCC(C(=O)NCc4ccccc4)C3)ccc2N1 (stereo not given)
COc1ccccc1NC(=O)CSc1oc(-c2ccco2)nc1S(=O)(=O)c1ccc(Br)cc1
O=C(CSc1cn(CC(=O)N2CCOCC2)c2ccccc12)Nc1ccccc1
CCCNc1ncnc2c1c(-c1ccccc1)cn2-c1ccc(OCC)cc1
COc1cccc(CNC(=O)c2ccc3c(c2)sc2nc(-c4cccc(OC)c4)cn23)c1
COc1ccc(NC(=O)N2CCCn3nc(C)cc32)cc1OC
CC(C)c1ccc(NC(=O)Cn2c3ncccc3c(=O)n2-c2ccccc2)cc1
Cc1cn(C)c(CC(=O)NCc2ccc(Cl)cc2)c1C(=O)O
O=C(NCc1ccccc1)C1CCN(S(=O)(=O)c2ccc3[nH]c(=O)ccc3c2)CC1
Cc1cc(C)c(NC(=O)CCc2c(C)nc3c(c(C)nn3C(C)(C)C)c2C)c(C)c1
CCOC(=O)c1ccc(NC(=O)CSc2nc3c([nH]c4ccccc43)c(=O)n2C)cc1
COc1cccc(NC(=O)c2csnn2)c1
CCc1nc2c(cnn2-c2ccc(C)cc2)c(=O)n1-c1ccc(C)cc1
CCC1(C)CC(=O)c2c(ccc3oc(C(=O)Nc4ccc(C(C)=O)cc4)c(C)c23)O1 (stereo not given)
COc1ccc2oc(-c3ccc(C)c(NC(=O)c4sc5ccccc5c4Cl)c3)nc2c1
CCOC(=O)Cn1c(=O)n(-c2ccccc2OC)c2nc(-c3cccc(F)c3)nc(C(N)=O)c21
Cc1ccc(NC(=O)c2cn3c4c(ccc(Cl)c4c2=O)OC(C)C3)cc1C (stereo not given)
CCCCS(=O)(=O)c1oc(-c2cccs2)nc1S(=O)(=O)c1ccccc1
O=C(CSc1ncc(CO)n1Cc1ccc(F)cc1)NCc1ccco1
CNc1ccc(-c2nc(-c3ccccc3C)no2)cc1[N+](=O)[O-]
CCc1ccccc1NC(=O)Cn1c(=O)n(-c2cccc(C)c2)c(=O)c2c1c1cc(OC)ccc1n2C
CCOC(=O)c1c(S(=O)(=O)N2CCCC(C(=O)NCc3cccc(C)c3)C2)c(C)n(C)c1C (stereo not given)
CCOc1ccccc1NC(=O)c1ccc2c(c1)CCN2S(=O)(=O)c1ccc(C)cc1
CCOc1ccc(CNC(=O)C2CCN(c3nnc(-n4cccc4CNc4ccc(C)cc4)s3)CC2)cc1OC
CCN1C(=O)c2ccccc2Sc2ccc(NC(=O)Cc3ccc(OC)cc3)cc21
Cc1ccc(C)c(S(=O)(=O)c2nnn3c2nc(N2CCOCC2)c2sccc23)c1
Cc1ccc(NC(=O)C2CCN(S(=O)(=O)c3cc(-c4noc(C)n4)ccc3C)CC2)c(C)c1
CCCC(=O)Nc1ccc2oc(-c3ccc(O)c(Br)c3)nc2c1
O=S(=O)(c1ccc(C2CCCCC2)cc1)N1CCN(c2ccc(Cl)c(Cl)c2)CC1
COc1ccc(-c2nn(CC(=O)NC3CCCC3)c3c2cnc2ccc(F)cc23)cc1
Cc1ccc2oc(=O)c3cnn(CC(=O)NCc4ccccc4Cl)c3c2c1
Cc1ccc(CN(C(=O)COc2ccc(Cl)cc2C)C2CCS(=O)(=O)C2)o1 (stereo not given)
CCN(CCCNC(=O)c1cc(Nc2ccc(OC)cc2)nc2ccccc12)c1cccc(C)c1
Cc1c(C)n(Cc2ccc(Cl)cc2)c2ccc(C(=O)N3CCN(c4ccccc4F)CC3)cc12
Cc1ccc(OCCSc2nc3ccc(NC(=O)COc4ccc(C)cc4)cc3s2)cc1
CCSc1nnc(NC(=O)c2cc(=O)c3cc(C)c(C)cc3o2)s1
O=C(CS(=O)(=O)c1cccc2nsnc12)N1CCN(c2cccc(Cl)c2)CC1
Cc1nc2ccn(Cc3cccnc3)c(=O)c2cc1C(=O)N1CCN(c2ccccc2F)CC1
O=C(CSc1nc2nccnc2c(=O)n1CCc1c[nH]c2ccccc12)Nc1ccccc1F
CCn1cc(C(=O)OCC(=O)Nc2cc(C)cc(C)c2)c(=O)c2ccc(C)nc21
CCN1CCN(Cc2c(O)ccc3oc(C)c(C(=O)Nc4ccc(C)cc4C)c23)CC1
CC1CCCN(c2csc3ccc(F)cc3c2=O)C1 (stereo not given)
Cc1ccccc1CNC(=O)c1cccc(NC(=O)c2nsc3ccccc23)c1
CN(Cc1ccco1)S(=O)(=O)c1nnc(NC(=O)c2ccccc2)s1
Cc1ccc(F)cc1S(=O)(=O)N1CCC(c2nc3ccccc3s2)CC1
CCn1c2ccccc2c2cc(CN3CCN(Cc4cccc(Cl)c4)CC3)ccc21
CN(Cc1ccccc1)S(=O)(=O)c1ccc(F)c(C(=O)Nc2cccc(Cl)c2Cl)c1
O=C(Nc1cccc2cccnc12)c1cccc2c(Br)cccc12
CCOc1ccc(NC(=O)c2cc3c(=O)n(Cc4cccs4)ccc3nc2C)cc1
CCOc1ccccc1NC(=O)CN1CCCN(Cc2cccc(Cl)c2)S1(=O)=O
CCOCCCNC(=O)c1c(NC(=O)Cc2coc3ccc(C)cc23)sc2c1CCC2
CCc1nn(CCCC(=O)NCc2ccc(C)cc2)c(=O)c2cc3occc3n12
CCOc1ccc(N(Cc2ccccc2)C(=O)c2nc(S(C)(=O)=O)ncc2Cl)cc1
CCCN(CCC)C(=O)Cn1c(=O)n(-c2ccc(Cl)cc2)c(=O)c2c3c(sc21)CCCCC3
Cc1ccc(Cl)cc1NC(=O)CSc1nccn1C
CCN(CC)S(=O)(=O)c1ccc2c(c1)c(=O)c(C(=O)N1CCN(c3cccc(Cl)c3)CC1)cn2C
COc1ccc(CCNC(=O)CCCCn2c(=O)c3ccccc3n(Cc3ccccc3)c2=O)cc1OC
O=C(NCCc1ccc(Cl)cc1)c1ccc2nc(CCc3ccccc3)oc2c1
Cc1oc2ncn(CC(C)C)c(=O)c2c1C(=O)N1CCN(c2ccccc2F)CC1
CCCNC(=O)c1ccc(Cn2c(SCC(N)=O)nc3ccccc3c2=O)cc1
CCOC(=O)c1cc(NC(=O)c2ccc(F)cc2)c(=O)n2c1oc1ccccc12
COc1ccc(-n2c(=O)c3c(c4cc(OC)ccc4n3C)n(Cc3cccc(C)c3)c2=O)cc1
Cc1cccc(N2CCN(c3c(CN4CCCC4)c(=O)oc4ccccc34)CC2)c1C
O=C(Nc1nnc(S(=O)(=O)N2CCCc3ccccc32)s1)c1cccc(F)c1
CC(C)c1ccc(NC(=O)CN(C)S(=O)(=O)c2ccc3c(c2)c(=O)n(C)c(=O)n3C)cc1
Cc1ccccc1CN1CCC(CNC(=O)c2c(C)oc3ncnc(N4CCCCC4)c23)CC1
CCOc1ccc(CNC(=O)C2CCCN(S(=O)(=O)N(CC)c3ccc(OCC)cc3)C2)cc1 (stereo not given)
COC(=O)c1ccccc1NC(=O)C(Cc1ccccc1)N1Cc2ccccc2C1=O (stereo not given)
O=C(NCCc1csc(-c2ccc(C(F)(F)F)cc2)n1)C(=O)Nc1ccc(F)c(Cl)c1
Cc1oc2ccc(O)c(CN3CCC(C)CC3)c2c1C(=O)Nc1ccccc1
O=C(CC(c1cccs1)N1Cc2ccccc2C1=O)Nc1ccc(F)c(F)c1 (stereo not given)
COc1ccccc1NC(=O)Cn1cnc2ccc(S(=O)(=O)N3CCC(C)CC3)cc2c1=O
CCc1cccc(-n2nnc(-c3nsc(NC(=O)c4ccc(C)cc4)n3)c2C)c1
Cc1cccc(-n2ccnc2SCC(=O)Nc2cc(C(F)(F)F)ccc2Cl)c1
COc1ccc(-c2nc3scc(CCNS(=O)(=O)c4cc(F)ccc4OC)n3n2)cc1OC
C=Cc1ccc(Cn2c(C(=O)O)c(CNC3CCCC3)c3ccc(C)cc32)cc1
CCS(=O)(=O)N1CCC(n2c(C)nc3cccnc32)CC1
Cc1ccc(C(=O)CSc2nc(-c3ccccc3)nc3c2CCCC3)c(C)c1
Cc1ccc(C(=O)NCCSc2c(C)[nH]c3ccccc23)cc1C
COc1ccc(CCNC(=O)c2c3c(nc4ccccc24)C(=O)N(C2CCCCC2)C3)cc1OC
Cc1ccc(CNC(=O)c2ccc(CS(=O)Cc3cccc(Cl)c3)o2)cc1 (stereo not given)
CC1Cc2cc(S(=O)(=O)CCC(=O)Nc3ccc(F)c(Cl)c3)ccc2N1C(=O)C1CC1 (stereo not given)
CCCN1CCN(CCCNC(=O)c2cnn(-c3ccc(C)cc3)c2-n2cccc2)CC1
Cn1c(=O)c2c(SCC(=O)NCC3CCCO3)nc(-c3ccccc3F)nc2n(C)c1=O (stereo not given)
